High-throughput results deposited in PubChem by National Center for Advancing Translational Sciences (NCATS).
Compounds with a hit are over-represented: about 2.4% of the library has one in this group of screens.
WRN inhibitor: qHTS for Inhibitors of WRN Helicase; Potency, µM (doses to about 114 µM), usual class: inhibitors; WRN helicase unwinding, fluorescent forked duplex, kinetic; Bifunctional 3'-5' exonuclease/ATP-dependent helicase WRN (Homo sapiens), Q14191; 0.46% of 360,000 active; AID 651768, 2012; note: nearly all actives have a fitted effect of over 55% in size
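WRN at 20 nM final preincubated with compound 15 min at room temperature; reaction started with 100 nM fluorophore/quencher forked duplex oligonucleotide and 2 mM ATP final. Unwinding followed kinetically by red fluorescence (ex 525, em 598 nm).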
Pol iota inh: qHTS for Inhibitors of Polymerase Iota; DNA polymerase iota (Homo sapiens), Q9UNA4; Pol iota fluorescent replication assay, 10 min; Potency, µM (top dose mostly 115 µM), actives largely listed as inhibitors; 1% of 390,000 active; AID 588590, 2011
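Pol iota at 10 nM preincubated 15 min with compounds at room temperature; reaction started with fluorescent substrate, 50 nM final. Fluorescence read kinetically at 0 and 10 min; buffer-only wells as negative control.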
POLB inh: qHTS Assay for Inhibitors of DNA Polymerase Beta | P06746 | Pol beta primer extension/strand displacement, fluorescence kinetic | Potency, µM (highest dose often 114 µM), hits mostly inhibitors | 1.3% of 340,000 active | AID 485314, 2010
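Preincubation: enzyme (10 nM) with compound, 15 min, RT. Reaction: substrate added to 50 nM final. Reads: 0 and 10 min. Analysis: normalized, Hill fit.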
POLK inh: qHTS for Inhibitors of Polymerase Kappa. purified Pol kappa, fluorescent DNA synthesis assay, 10 min. 0.53% of 400,000 active. Potency, µM (doses to about 107 µM), hits mostly inhibitors. AID 588579, 2011. DNA polymerase kappa (Homo sapiens), Q9UBT6
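50 nM final substrate added after 15 min RT preincubation of 10 nM Pol kappa with compound; fluorescence read at 0 and 10 min.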
FEN1 inh: qHTS Assay for the Inhibitors of Human Flap endonuclease 1 (FEN1). P39748. Recombinant FEN1 flap cleavage, fluorescence, 15 min. Potency, µM (doses to about 114 µM), usual class: inhibitors. 0.35% of 390,000 active; note: nearly all actives have a fitted effect of over 65% in size
Target sequence (P39748 whole entry, looked up): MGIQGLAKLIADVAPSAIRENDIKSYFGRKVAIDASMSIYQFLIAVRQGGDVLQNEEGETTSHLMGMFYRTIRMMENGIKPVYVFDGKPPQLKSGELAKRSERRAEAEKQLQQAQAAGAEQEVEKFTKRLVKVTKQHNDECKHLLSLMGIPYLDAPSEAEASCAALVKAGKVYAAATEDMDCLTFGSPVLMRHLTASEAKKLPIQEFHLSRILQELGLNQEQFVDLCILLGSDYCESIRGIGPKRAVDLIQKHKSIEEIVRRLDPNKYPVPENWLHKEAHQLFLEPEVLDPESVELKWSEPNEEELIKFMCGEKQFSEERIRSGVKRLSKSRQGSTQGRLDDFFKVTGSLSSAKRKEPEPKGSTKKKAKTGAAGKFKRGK
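Concentration–response screening of FEN1 (10 nM): 15 min compound preincubation at room temperature, reaction started with 50 nM substrate and read at 0 and 15 min. Corrected, normalized data were fitted by a four-parameter Hill equation.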
POLH inh: qHTS for Inhibitors of Polymerase Eta. recombinant Pol eta, fluorescent DNA replication assay. 1.2% of 390,000 active. Potency, µM (top dose mostly 114 µM), hits mostly inhibitors
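Fluorescent replication assay: 50 nM final substrate added after a 15 min room-temperature compound preincubation with 10 nM enzyme. Signal taken at 0 min and again at 10 min.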
Numbers stand for hits; [ ] = another dose, or the depositor's remark. Calls come from the whole dose curve; as a rule, active = well fitted curve in the direction sought with a large enough effect; inconclusive = small, poorly fitted or top-dose-only effect, or another doubt; inactive = no such curve, though single readings can be large; an effect the other way counts as inactive or inconclusive.

Screening Cc1cc2ccccc2cn1 returned Pol iota inh inactive, POLK inh inactive and FEN1 inh inactive.
`CCOc1ccc(NS(=O)(=O)c2ccc3[nH]cc(C(=O)NCc4ccccc4)c(=O)c3c2)cc1` gave Pol iota inh 89µM, POLB inh 11µM, POLK inh inactive, FEN1 inh inactive and POLH inh inconclusive.
`Cc1ccc(-c2cc(C(=O)NCc3cnn(C)c3)c3cc(Br)ccc3n2)cc1` gave WRN inhibitor inactive, Pol iota inh inactive, POLB inh inactive, POLK inh inactive, FEN1 inh inactive and POLH inh 79µM.
Screening C=CC(C)n1c(Br)nc2c1c(=O)[nH]c(=O)n2C (configuration not stated) returned WRN inhibitor inactive, Pol iota inh inactive, POLB inh inactive, POLK inh inactive, FEN1 inh inactive and POLH inh inactive.
Screening CC1CCN(S(=O)(=O)c2ccc(NC(=O)CN3CCCC3)cc2)CC1 returned WRN inhibitor inactive, Pol iota inh inactive, POLB inh inactive, POLK inh inactive, FEN1 inh inactive and POLH inh inactive.
Cc1[nH]n(-c2ccccc2)c(=O)c1C(=O)c1ccccc1 was read as WRN inhibitor inactive, Pol iota inh inconclusive, POLB inh inactive, POLK inh inactive, FEN1 inh inactive and POLH inh inconclusive.
Screening CC(=O)Nc1ccc(OCCOc2ccc(/C=C3/C(=N)N4C=CSC4=NC3=O)cc2)cc1 returned WRN inhibitor inactive, Pol iota inh inconclusive, POLB inh inactive, POLK inh inactive, FEN1 inh inactive and POLH inh inactive.
For CCCCN(CCCC)c1ccc(C(=O)c2ccccc2C(=O)O)c(O)c1 the results were WRN inhibitor inactive, Pol iota inh inactive, POLB inh 89µM, POLK inh inactive, FEN1 inh inactive and POLH inh inactive.
Screening Cc1cc(C)c2cccc(N)c2n1 returned WRN inhibitor inactive, Pol iota inh inactive, POLB inh inactive, POLK inh inactive, FEN1 inh inactive and POLH inh inactive.
CC(=O)OCCCNc1cc(Sc2nc3ccccc3s2)c2nonc2c1[N+](=O)[O-] was read as WRN inhibitor inactive, Pol iota inh inactive, POLB inh inactive, POLK inh inactive, FEN1 inh inactive and POLH inh inconclusive.
Screening COc1ccc(OC)c(/C(C)=N/Nc2ccc(C(=O)O)cc2)c1 returned WRN inhibitor inactive, Pol iota inh inactive, POLB inh inconclusive, POLK inh inactive, FEN1 inh inactive and POLH inh inactive.
`Cc1cc(-c2csc(N)n2)c(C)n1Cc1ccco1` gave WRN inhibitor inactive, Pol iota inh inconclusive, POLB inh inactive, POLK inh 10µM, FEN1 inh inconclusive and POLH inh inactive.
Screening CCOCCCNC(=O)c1ccc(CS(=O)(=O)Cc2ccccc2F)o1 returned WRN inhibitor inactive, Pol iota inh inactive, POLB inh inactive, POLK inh 89µM, FEN1 inh inactive and POLH inh inconclusive.
For CC1=CC(c2ccccc2)n2nc(N3C(=O)CCC3=O)nc2N1 (configuration not stated) the results were WRN inhibitor inactive, Pol iota inh inactive, POLB inh inactive, POLK inh inactive, FEN1 inh inactive and POLH inh inactive.
Screening O=C1/C(=C/c2ccccc2Cl)SC(=S)N1CCC(=O)N1CCCCC1CCO (configuration not stated) returned WRN inhibitor inactive[11.6 µM], Pol iota inh 25µM, POLB inh inactive, POLK inh inconclusive, FEN1 inh inactive and POLH inh inactive.
`COc1ccc(-c2ccc(/C=C3/C(=N)N4C=CSC4=NC3=O)o2)c([N+](=O)[O-])c1` gave WRN inhibitor inconclusive, Pol iota inh inconclusive, POLB inh 35µM, POLK inh inactive, FEN1 inh inactive and POLH inh 20µM.
`CN1CCC(N(C)C(=O)/C=C/c2cn(-c3ccccc3)nc2-c2cccs2)CC1` gave WRN inhibitor inactive, Pol iota inh inactive, POLB inh inactive, POLK inh inactive, FEN1 inh inactive and POLH inh inactive.
Screening Cc1nn(CC(=O)NCc2cccc(Br)c2)c(=O)c2c1sc1ccccc12 returned Pol iota inh inactive, POLB inh 6.3µM, POLK inh inactive, FEN1 inh inactive and POLH inh inactive.
For CC(=O)Nc1ccc(NC(=O)CSc2cn(CC(=O)N3CCOCC3)c3ccccc23)cc1 the results were WRN inhibitor inactive, Pol iota inh inactive, POLB inh 100µM, POLK inh inactive, FEN1 inh inactive and POLH inh inactive.
Screening O=c1[nH]c(O)c(/C=C2\C=Nc3ccc(Br)cc32)[nH]1 returned WRN inhibitor inactive, Pol iota inh inactive, POLB inh 20µM, POLK inh inactive, FEN1 inh inactive and POLH inh inconclusive.
For CCOc1ccc(CCNC(=O)c2nnc(Cc3ccc(Cl)cc3Cl)o2)cc1OCC the results were Pol iota inh inactive, POLB inh inactive, POLK inh inactive, FEN1 inh inactive and POLH inh inactive.
`Cc1cc(N2C(=O)C3C4C=CC(C4)C3C2=O)ccc1NC(=O)c1cccs1` (configuration not stated) gave WRN inhibitor inactive, Pol iota inh inconclusive, POLB inh 32µM, POLK inh inactive, FEN1 inh inactive and POLH inh inconclusive.
Screening O=C(Nc1ccc(Cl)c(Cl)c1)N1CCCCCC1 returned WRN inhibitor inactive[11.6 µM], Pol iota inh inconclusive, POLB inh inactive, POLK inh 89µM, FEN1 inh inconclusive and POLH inh inactive.
Screening Cc1c(Br)c(O)c(Br)c2sc(=O)oc12 returned WRN inhibitor inactive, Pol iota inh 6.3µM, POLB inh 20µM, POLK inh inconclusive, FEN1 inh inconclusive and POLH inh inconclusive.
For CCc1nnc(NC(=O)c2c(-c3ccccc3)noc2C)s1 the results were WRN inhibitor inactive, Pol iota inh inactive, POLB inh inactive, POLK inh inactive, FEN1 inh inactive and POLH inh inactive.
COc1cc2c(NC3CCN(C)CC3)nc(N3CCCN(C)CC3)nc2cc1OCCCN(C)C was read as Pol iota inh inconclusive, POLK inh inactive and FEN1 inh 22µM.
For COc1ccccc1N(C(=O)CCl)c1cn(C(C)=O)c2ccccc12 the results were WRN inhibitor inactive, Pol iota inh inactive, POLB inh inactive, POLK inh inactive, FEN1 inh inactive and POLH inh 45µM.
For COc1ccc(SCC(Cc2ccccc2)N2CCN(CC(C)C)CCC2=O)cc1 (configuration not stated) the results were Pol iota inh inconclusive, POLK inh inactive and FEN1 inh inactive.
